Screening data deposited in PubChem by Sanford-Burnham Center for Chemical Genomics.
Shown are actives, neighbours in structure and some others; about 2.7% of the full set was active somewhere.
NadD inh – inhibitors of S. aureus NadD, primary screen, biochemical, colorimetric, uHTS; AID 602399, 2012; Nicotinate-nucleotide adenylyltransferase NadD (Staphylococcus aureus N315); inhibition, % at 20 µM; purified NadD enzyme, colorimetric absorbance read-out; hit rate 0.78% among 360,000; in the data active = inhibition above about 26%
MPTP inh – mitochondrial permeability transition pore inhibitors, primary screen, biochemical, isolated mouse mitochondria, absorbance | Ca2+ swelling absorbance, 30 min | inhibition, % at 10 µM | hit rate 1.4% among 360,000;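 active = inhibition of 50% or more, scaled per plate between neutral and stimulator controls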;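 also: 0% = DMSO wells given calcium and 100% = 1 mM EGTA wells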
aDG glyco up – activators of alpha-DG glycosylation, primary screen, uHTS, Pro5-aDG cells, AlphaScreen | activation, % at 10 µM | alpha-DG glycosylation AlphaScreen (IIH6); 0% Pro5, 100% B10-LARGE cell signal | hit rate 0.22% among 360,000;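 active = activation of at least 8% versus controls, or a plate z-score of at least 8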;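 also: Pro5 are CHO cells carrying HIG-tagged alpha-DG that lacks glycosylation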
H9c2 TAG inh – inhibitors of triacylglycerol accumulation, primary screen, cell-based, uHTS, fluorescence, H9c2; hit rate 0.66% among 230,000; AID 651582, 2012; H9c2 cells, Nile Red lipid (TAG) fluorescence; cells loaded with 200 µM oleic acid; inhibition, % at 12.5 µM;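 active = pattern-corrected inhibition of lipid staining of at least 50% with the nuclear-stain viability signal not falling by more than 50%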;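 also: 0% = DMSO wells and 100% = triacsin C control wells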
TAG conf – triacylglycerol accumulation inhibitors, retest, confirmation, cell-based, single concentration, Nile Red fluorescence, H9c2; H9c2 lipid accumulation; cells loaded with 200 µM oleic acid; hit rate 71% among 990; shares compounds with H9c2 TAG inh; inhibition, % at 12.5 µM;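 active = mean inhibition across replicates of 40% or more; inactive = mean inhibition below 40%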;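 also: plate controls were DMSO only wells for no effect and Triacsin C treated wells for full effect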
* hit, by the source's call; · = no result shown.

SMILES	NadD inh	MPTP inh	aDG glyco up	H9c2 TAG inh	TAG conf
COc1cccc(/C=N/Nc2ncccc2[N+](=O)[O-])c1OC	7	1	0	12	·
COc1ccccc1CNC(=S)Nc1ccc(F)cc1	-3	0	0	·	·
CC1=C/C(=N\OS(=O)(=O)c2ccccc2)C(C(C)C)=CC1=O	-3	6	0	·	·
CC(=O)N1C[C@H]2CON(C)[C@H]2C[C@H]1c1cccc(-c2cc(Cl)cc(Cl)c2)c1	0	1	0	-23	·
CO/N=C\CC(=O)Nc1ccc(Oc2ccccc2)cc1	-1	-2	-1	61*	81*
COCCCNC(=O)C(=O)Nc1ccc2c(c1)N(S(=O)(=O)c1cccs1)CCC2	-4	0	0	54*	61*
Cc1c(CCOC(=O)c2ccc(Cl)cc2Cl)sc[n+]1CC(=O)c1ccc(Br)cc1	6	-1	0	-1	·
CCOc1ccc(S(=O)(=O)Nc2ccccc2C(=O)Nc2ccccc2N2CCOCC2)cc1	-1	0	0	·	·
C[C@H](O)[C@@H]1CN2CCc3c([nH]c4ccc(-c5ccc6c(c5)OCO6)cc34)[C@@H]2C[C@@H]1N(C)C(=O)Nc1cc(Cl)cc(Cl)c1	24	2	0	70*	89*
O=C1C(NS(=O)(=O)c2cccs2)=C(N2CCN(c3cccc(C(F)(F)F)c3)CC2)C(=O)c2ccccc21	29	2	0	60*	78*
COc1ccc(-c2cc(C(F)F)n3ncc(C(=O)Nc4cccc(S(=O)(=O)N5CCOCC5)c4)c3n2)cc1	1	-1	-1	58*	50*
CC1(C)Cc2cccc(OCC(=O)Nc3ccc(OCC(N)=O)cc3)c2O1	-3	0	0	66*	-18
C=CCC[C@@H](Cc1ccc(F)cc1)C(=O)OC[C@@H](Cc1c[nH]c2ccccc12)NC(=O)[C@@H](CC=C)CC(=O)N(CCO)Cc1ccccc1	-3	0	0	60*	60*
CCOC(=O)CC1CCCCN1Cc1cn[nH]c1-c1ccc(F)cc1F (configuration not stated)	-1	1	0	6	·
O=C(NCc1ccc2c(c1)OCO2)c1cc(-c2ccccn2)nc2ccccc12	4	-2	0	53*	31
Cc1cccc(Nc2nc(NCc3ccco3)nc(N3CCOCC3)n2)c1	-1	2	0	86*	83*
CCc1nnc(NS(=O)(=O)c2ccc(NC(=O)c3ccc([N+](=O)[O-])s3)cc2)s1	-1	1	0	67*	8
CCC(C)NC(=O)C1CCN(S(=O)(=O)c2cc([N+](=O)[O-])ccc2Cl)CC1 (configuration not stated)	-4	1	0	29	·
CCCCCc1cc(=O)oc2c(C(CCN(CC)CC)c3cc(OC)c(OC)c(OC)c3)c(OC)cc(OC)c12 (configuration not stated)	1	1	-1	114*	97*
Cc1cc(C)nc(NNS(=O)(=O)c2c(F)cc(F)cc2Br)n1	5	1	0	-7	·
CCc1nnc(NC(=O)c2ccc(Cl)c(S(=O)(=O)N3CCc4ccccc43)c2)s1	27	6	0	7	·
CCOC(=O)c1ccc(NCC(O)COc2ccccc2)cc1 (configuration not stated)	-6	0	1	-9	·
CC(C)C[C@H]1CN([C@@H](Cc2ccc(O)cc2)CN2CCC[C@H]2CN2C(=O)C(=O)NC[C@@H]2Cc2ccccc2)C(=O)C(=O)N1CC1CCCCC1	23	-1	0	·	·
CN(c1ccccc1)S(=O)(=O)c1cccc(NC(=O)C2=NNC(=O)CC2)c1	0	1	0	-16	·
COc1ccccc1NC(=O)Nc1nc(C(N)Cc2ccc(C(F)(F)F)cc2)cs1 (configuration not stated)	19	3	1	79*	69*
SMILES	NadD inh	MPTP inh	aDG glyco up	H9c2 TAG inh	TAG conf
CCC(CC)NCc1ccc2c(c1)c1ccccc1n2CC	-5	7	4	52*	37
Cc1c(C(=O)Nc2cccc(Cl)c2)c2ccccn2c1CCc1ccncc1	9	25	2	-3	·
COc1ccc(OC)c(Nc2nc(-c3sc(NC(=O)CC(C)C)nc3C)cs2)c1	9	-1	1	58*	65*
COc1ccc(NC2=NC(=S)N(c3ccc(C)cc3)C23CCCCC3)cc1	-2	0	0	57*	30
CSc1cc(-c2ccccc2)n(Cc2c(Cl)cccc2Cl)c(=O)c1C#N	7	0	0	58*	68*
CCCCn1cnc2c(c(-c3ccccc3)c(-c3ccccc3)n2Cc2ccco2)c1=N	-9	3	0	7	·
COC(=O)[C@@]12C[C@@H](CC(=O)NCC34CC5CC(CC(C5)C3)C4)C(=O)N(CCc3ccc(OC)c(OC)c3)C1=CCC(C)(C)C2	·	-3	0	·	·
COc1ccc(S(=O)(=O)n2nc(C)cc2C)cc1OC	-3	0	0	·	·
CCOC(=O)[C@H]1[C@H]2COc3ccc(Cl)cc3[C@@H]2N2C(=O)c3cc(Cl)ccc3NC(=O)[C@@]12C	9	-1	0	50*	53*
O=C1/C(=C/c2ccccc2[N+](=O)[O-])COc2ccccc21	-11	-3	-1	54	·
CC(C)(C)NC(=O)C(c1ccc(-c2ccccc2)cc1)N(C[C@H]1CC[C@@H]([C@@H]2CC[C@H](CO)O2)O1)C(=O)c1ccc(-c2ccccc2)cc1 (some centres not stated)	10	-1	0	60*	67*
Cc1ccc(S(=O)(=O)N2CCN(c3ncnc4scc(-c5ccccc5)c34)CC2)cc1	14	0	0	6	·
C=CCN1C(=O)/C(=C2\SC(N3CCOCC3)=NC2=O)c2cc(Br)ccc21	-8	0	0	58*	50*
COc1cccc(C(c2nnnn2C(C)(C)C)N2CCN(C/C=C/c3ccccc3)CC2)c1OC (configuration not stated)	-7	0	0	·	·
O=C(CCl)Nc1cc2[nH]c(=O)[nH]c2cc1Br	-3	-1	1	51*	69*
